Data reported in PubChem BioAssay AID2158 (National Center for Advancing Translational Sciences (NCATS), 2009).
Values joined by “and” are separate entries in the source; they are usually repeats but may differ in a detail not shown here. Equal values may be shown once. Inconclusive results are not listed. Active and inactive are the calls of the source. Calls come from the whole dose curve; as a rule, active = well fitted inhibition curve with a large enough effect; inconclusive = small, poorly fitted or top-dose-only effect; inactive = no such curve, though single readings can be large or run the other way.

target: Cruzipain (Trypanosoma cruzi) (UniProt P25779); assay: Confirmation qHTS Assay for Inhibitors of Cruzain; details: purified cruzain, Z-FR-AMC fluorescence, 0.01% Triton; note: nearly all actives have a fitted effect of over 40% in size;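 for activity change, negative = inhibition: plate controls were uninhibited enzyme control for no effect and buffer wells lacking enzyme for full effect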
In short: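 Purified cruzain, 1.5 nM, pre-incubated 15 min at room temperature with compound in 100 mM sodium acetate pH 5.5, 5 mM DTT, 0.01% Triton X-100. Then 2 uM Z-FR-AMC added; AMC fluorescence (ex 360/em 450 nm) increase over 60 s gave reaction progress.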
Potency is the fitted concentration of half-maximal effect.

Cruzipain (Trypanosoma cruzi), sequence (P25779 123-467 limits assumed): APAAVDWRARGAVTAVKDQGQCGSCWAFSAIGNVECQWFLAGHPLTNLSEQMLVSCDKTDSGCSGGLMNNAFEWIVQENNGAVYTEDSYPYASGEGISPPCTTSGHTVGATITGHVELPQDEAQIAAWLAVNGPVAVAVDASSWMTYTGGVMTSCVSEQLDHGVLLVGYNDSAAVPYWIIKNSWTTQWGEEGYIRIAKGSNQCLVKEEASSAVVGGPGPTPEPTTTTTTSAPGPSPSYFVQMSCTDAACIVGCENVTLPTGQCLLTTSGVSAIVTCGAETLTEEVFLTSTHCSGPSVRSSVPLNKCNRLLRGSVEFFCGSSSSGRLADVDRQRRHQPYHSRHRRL

Q: For `O=C(CNC(=O)C1CCCCCC1)OC(C(=O)Nc1cc(C(F)(F)F)ccc1Cl)c1ccccc1` (stereo not given), which Potency is on record?
A: The Potency was 7.08 µM (active).

Q: How did the activity change, negative = inhibition turn out when `COc1cccc(CN2C(=O)c3ccccc3Sc3ccc(C(=O)NCCc4ccc(Cl)cc4)cc32)c1` was run?
A: Its activity change, negative = inhibition is 5.18% (inactive).

Q: `N#CCSc1nc2scc(-c3cccs3)c2c(=O)n1CCc1ccccc1` was tested. Which activity change, negative = inhibition did it give?
A: Its activity change, negative = inhibition is -7.68% (inactive).

Q: `CCCCNC(=O)c1ccc2nc(-c3ccco3)c(-c3ccco3)nc2c1` was tested. Which Potency did it give?
A: Its Potency is 7.94 µM (active).

Q: Which activity change, negative = inhibition does the source give for `CCSc1nnc(NC(=O)c2ccc(Br)s2)s1` here?
A: The activity change, negative = inhibition was -4.82% (inactive).

Q: Which Potency does the source give for `CCC(C)[C@@H](N)C(=O)N/N=C/c1ccc2ncccc2c1` (stereo not given in full) here?
A: The Potency was 22.4 µM (active).

Q: `Cc1ccc(C(=O)NC2CCN(C#N)CC2)cc1` was tested. Which activity change, negative = inhibition did it give?
A: The activity change, negative = inhibition was -5.84% (inactive).

Q: With `COc1ccc(-c2nnc(NC(=O)c3ccc(S(=O)(=O)N4CCCc5ccccc54)cc3)o2)cc1` as the compound, how does the activity change, negative = inhibition read?
A: Its activity change, negative = inhibition is -17.1% (inactive).

Q: With `COc1cc(C(=O)COC(=O)CNC(=O)C2CCCCC2)cc(OC)c1OC` as the compound, how does the Potency read?
A: Its Potency is 7.94 µM (active).

Q: For `Cc1ccccc1OCC(=O)NCC(=O)OCc1cccc2ccccc12`, which activity change, negative = inhibition is on record?
A: Its activity change, negative = inhibition is -2.79% (inactive).

Q: `N#Cc1nc(Nc2ccc(-c3ccccc3)cc2)nc(NC2CCCC2)n1` was tested. Which Potency did it give?
A: Its Potency is 3.98 µM (active).

Q: For `O=C(NCCCc1nc2ccccc2n1CCCOc1ccccc1)C1CCCCC1`, which activity change, negative = inhibition is on record?
A: The activity change, negative = inhibition was -12.3% (inactive).

Q: With `COC(=O)Cn1c(=NC(=O)c2ccc(Cl)s2)sc2cc(C)ccc21` as the compound, how does the activity change, negative = inhibition read?
A: Its activity change, negative = inhibition is -20% (inactive).

Q: How did the Potency turn out when `COc1nc(C#N)nc(N(C)C)n1` was run?
A: Its Potency is 6.31 µM (active) and 7.94 µM (active).

Q: Which Potency does the source give for `Cc1ccc(C(=O)Oc2oc(-c3ccco3)nc2C=Nc2ccc(Cl)cc2)cc1` here?
A: Its Potency is 11.2 µM (active).
